The values below come from PubChem BioAssay AID757 (NMMLSC, 2007).

The structures appear in SMILES notation. Out of some 190,000 compounds screened, about 520 (0.27%) were called active. About 2% were inconclusive and are not listed. Only a selection was taken, and actives are over-represented in it overall. A number with no mark means an inactive call.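 How the source made its calls: active means GTP binding activity at least 20 points away from the 100% control level, either lower or higher; inconclusive means compound flagged as likely green fluorescent, judged across all proteins; inactive means the rest.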

The assay deals with Ras-related C3 botulinum toxin substrate 1 (Homo sapiens) (UniProt P63000). The assay can be described thus: wildtype Rac1 GTP binding modulators, primary screen, biochemical, GST-Rac1 beads, flow cytometry, multiplex (AID 757). The following applies: fluorescent GTP binding, at 10 µM, actives lie on both sides, 0 = cold GTP competed, 100 = untreated. For orientation: A flow cytometer gives signals particle by particle.
Regarding `CC(NC(=O)COC(=O)c1ccc2c(c1)OCO2)c1ccccc1` (stereo not drawn), the GTP binding activity (% of control) was 101%.

For the compound `COc1ccc(CC(NC(C)=O)C(=O)NC2CCN(C(=O)C3CC3)CC2)cc1OC` (stereo not drawn), the GTP binding activity (% of control) was 101%.

Turning to `CN(C)c1ccc(C(=S)N2CCN(C(=S)Nc3ccc(Cl)cc3)CC2)cc1`, the GTP binding activity (% of control) was 98%.

Consider `CC(C)OC(=O)Cn1nc(C(F)(F)F)c2c1CCCC2`, for which the GTP binding activity (% of control) is 93%.

Consider `Nc1ccc(-c2sc(N)nc2-c2ccccc2)cc1`, for which the GTP binding activity (% of control) was 98%.

In the case of `Cc1cc(NC(=O)CN2C(=O)NC(CCc3ccccc3)C2=O)no1` (stereo not drawn), the GTP binding activity (% of control) was 100%.

For the compound `COc1ccc(NC(=O)c2c(SC)nsc2SC)cc1`, the GTP binding activity (% of control) was 110%.

Regarding `CCOC(=O)Cc1ncccc1C(=O)Nc1ccc(OC)cc1`, the GTP binding activity (% of control) was 100%.

Take `O=C(CSc1nn(-c2ccc(F)cc2)c(=S)s1)NC1CCS(=O)(=O)C1` (stereo not drawn): the GTP binding activity (% of control) was 104%.

As to `COc1ccc(S(=O)(=O)N2CCOCC2)cc1C(=O)Nc1nc2ccccc2s1`, the GTP binding activity (% of control) was 75% (active).

Regarding `CCC/C(O)=C1\C(=O)CC(C)(C)CC1=Nc1ccccc1OC`, the GTP binding activity (% of control) was 125% [activator] (active).

Take `CCOc1ccccc1N=C1NC(=O)CS1`: the GTP binding activity (% of control) is 96%.

In the case of `COc1cccc(CN(C)CC(=O)NCc2ccccc2Cl)c1OC`, the GTP binding activity (% of control) is 98%.

For the compound `COc1cccc(NC(=O)c2ccc(S(=O)(=O)N(C)C)cc2)c1`, the GTP binding activity (% of control) was 104%.

With `COc1cccc(OCCCN2CCCCCC2)c1`, the GTP binding activity (% of control) was 95%.

Regarding `COc1cc(/C=N/Nc2ccc(C)cc2)cc(Br)c1O`, the GTP binding activity (% of control) was 97%.

For the compound `COc1ccc(NC(=O)N2CCCC(c3nc(-c4ccc(F)cc4)no3)C2)cc1` (stereo not drawn), the GTP binding activity (% of control) was 103%.

With `Cc1ccc(NC(=O)NC2CCCCC2)cc1S(=O)(=O)N1CCOCC1`, the GTP binding activity (% of control) is 99%.

As for `C/C(=N\OC(=O)c1ccccc1)c1c(C)nc2cc(C)ccn12`, the GTP binding activity (% of control) was 85%.

As for `COc1ccccc1-c1noc(CSc2nc(C)cc(=O)[nH]2)n1`, the GTP binding activity (% of control) was 93%.

As to `CCc1nc(C)cn1S(=O)(=O)c1cc([N+](=O)[O-])ccc1Cl`, the GTP binding activity (% of control) was 96%.

For `CC(=O)c1c(C)[nH]c(C(=O)Nc2cc(S(=O)(=O)N(C)C)ccc2C)c1C`, the GTP binding activity (% of control) is 97%.

With `CCN(CC)CCCNC(=O)Cn1cnc2sc(C)c(S(=O)(=O)N3CCN(c4ncccn4)CC3)c2c1=O`, the GTP binding activity (% of control) is 93%.

`c1ccc(-c2nnc(N3CCOCC3)c3ccccc23)cc1`: the GTP binding activity (% of control) was 97%.

As for `COC(=O)c1cc2nc(-c3ccccc3)cc(C(F)(F)F)n2n1`, the GTP binding activity (% of control) was 99%.

As for `CCOC(=O)CSC1=N/C(=C/c2ccc(-n3cncn3)cc2)C(=O)N1C(C)=O`, the GTP binding activity (% of control) is 96%.

Take `O=C(CN1CCN(Cc2ccc(F)cc2Cl)C1=O)NCc1cccs1`: the GTP binding activity (% of control) was 99%.

In the case of `CC(=O)Cn1ncc(N2CCOCC2)c(Br)c1=O`, the GTP binding activity (% of control) is 95%.

As to `CC1(C)OC(=O)C(=CNC(CO)C(=O)O)C(=O)O1` (stereo not drawn), the GTP binding activity (% of control) is 100%.

With `CC1(C)CN=C(N2CCN(c3ncnc4sc5c(c34)CCCC5)CC2)S1`, the GTP binding activity (% of control) was 99%.

Turning to `O=C(c1cn2ccccc2n1)N1CCc2c([nH]c3ccccc23)C1c1ccccn1` (stereo not drawn), the GTP binding activity (% of control) is 98%.

For the compound `O=c1/c(=C/c2ccc(CNS(=O)(=O)c3ccccc3)o2)sc2n1CCN=2`, the GTP binding activity (% of control) is 64% (active).

On to `Cc1ccc(Nc2c(F)c(F)c(F)c(F)c2C(=O)O)c(C)c1`, for which the GTP binding activity (% of control) was 154% [activator] (active).

For `CCOC(=O)c1ccc(NC(=S)N2CCCC2)cc1`, the GTP binding activity (% of control) is 96%.

`O=C(Nc1cccc(CCc2ccccn2)c1)c1ccc(Cl)cc1`: the GTP binding activity (% of control) was 97%.

As for `COc1cc(COCC(O)CN2CCN(Cc3ccc4c(c3)OCO4)CC2)cc(OC)c1OC` (stereo not drawn), the GTP binding activity (% of control) was 102%.

Consider `CCCCCN1CC(O)=C(c2nc(-c3ccc(Cl)cc3)cs2)C1=N`, for which the GTP binding activity (% of control) is 135% [activator] (active).

Regarding `CCC1SC(CC)C(=O)N(CC(=O)NC2CCCCC2)C1=O` (stereo not drawn), the GTP binding activity (% of control) is 99%.

As to `O=C(CSc1ccccc1F)NC1CCS(=O)(=O)C1` (stereo not drawn), the GTP binding activity (% of control) was 96%.

For the compound `Cn1ncc(N2CCN(S(=O)(=O)c3ccc(Br)cc3)CC2)c(Cl)c1=O`, the GTP binding activity (% of control) is 99%.

Take `Cc1ccc(C(=O)CS(C)(=O)=O)cc1`: the GTP binding activity (% of control) is 101%.

As for `OCCC1CN(Cc2ccc(Oc3ncccn3)cc2)CCN1CCc1ccccc1` (stereo not drawn), the GTP binding activity (% of control) is 98%.

Consider `CCc1ccc(Oc2nc([N+](=O)[O-])nn2C)cc1`, for which the GTP binding activity (% of control) is 98%.

Consider `O=C(NCCCN1CCOCC1)c1ccc([N+](=O)[O-])cc1[N+](=O)[O-]`, for which the GTP binding activity (% of control) is 102%.

Regarding `O=C(O)COc1ccc(/C=N/O)cc1Br`, the GTP binding activity (% of control) was 92%.

For `S=c1[nH]nc(/C=C/c2ccccc2)o1`, the GTP binding activity (% of control) was 93%.

With `COc1cc(C(=S)NCc2ccccc2)cc(Br)c1O`, the GTP binding activity (% of control) was 79% (active).

As to `COc1ccc(/C=N/NC(=O)CNC(=O)c2ccc(S(=O)(=O)N3CCCC3)cc2)c(OC)c1`, the GTP binding activity (% of control) was 98%.

For the compound `O=[N+]([O-])c1cccc(Nc2c3ccccc3nc3ccccc23)c1`, the GTP binding activity (% of control) was 93%.

On to `CC(=O)c1cc(C#N)c(N2CCCCC2)nc1C`, for which the GTP binding activity (% of control) was 97%.

`O=C(CNC(=O)c1cc(=O)[nH]c2ccccc12)Nc1ccc(F)c(F)c1`: the GTP binding activity (% of control) is 97%.

In the case of `Cn1cnnc1SCc1nnc(-c2ccccc2Br)o1`, the GTP binding activity (% of control) is 87%.

With `CC(C)NC(=O)c1ccc(Cl)cc1Cl`, the GTP binding activity (% of control) is 103%.
